Sampled rows, rich in hits. Any-hit rate of the full collection: about 11%.
Pf growth 96h: Primary qHTS for delayed death inhibitors of the malarial parasite plastid, 96 hour incubation; Potency, µM (doses to about 28.7 µM), without a hit: top-dose activity change, negative = inhibition, hits mostly inhibitors; P. falciparum luciferase reporter growth, 96 h; 320,000 tested, 6.9% active; note: % is set by controls: 0 for no effect and ±100 for the full control effect
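P. falciparum expressing integrated firefly luciferase, in erythrocytes at 2% hematocrit, 0.05% parasitemia, incubated with compounds 96 h at 37 C, 5% CO2. Growth inhibition read as loss of luminescence; two-generation exposure targets delayed-death apicoplast inhibitors.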
HCV inh: qHTS Assay for Inhibitors of Hepatitis C Virus (HCV); Huh7.5.1 HCVcc-Cre infection, luciferase reporter, 44 h; Potency, µM (highest dose often 41.8 µM), for inactives: at the top dose activity change, negative = inhibition, actives largely listed as inhibitors; 340,000 tested, 3.4% active; AID 651820, 2012; note: % is set by controls: 0 for no effect and ±100 for the full control effect
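Cells (1,000/well) were plated 4 h before compound, then infected with HCVcc-Cre virus (~0.5 moi). After 44 h further culture, infection was read as luciferase luminescence following a 15 min substrate incubation at room temperature.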
NS1 function inh: qHTS Assay for Inhibitors of Influenza NS1 Protein Function; 270,000 tested, 0.4% active; Potency, µM (series often up to 46.1 µM), inactives show at the highest dose activity, positive = more growth; AID 2326, 2010; calls by dose curve; note: actives are rising curves; nearly all actives have a fitted effect of over 50% in size
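In this qHTS, NS1 from influenza A is expressed in budding yeast, where it slows growth. Cells are switched from glucose to 2% galactose medium (pH 6.0, -URA), treated with compound, and growth recovery is read at OD600.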
Vaccinia mCherry: qHTS for Stage-Specific Inhibitors of Vaccinia Orthopoxvirus: mCherry Reporter Primary qHTS; Potency, µM (top dose mostly 36.5 µM), inactives show at the highest dose activity change, negative = inhibition, hits mostly inhibitors; 310,000 tested, 0.63% active; Vaccinia virus mCherry reporter infection, fluorescence; calls by dose curve; tested in A549 cells; note: % is set by controls: 0 for no effect and ±100 for the full control effect; nearly all actives have a fitted effect of over 35% in size
Pf growth 48h: Primary qHTS for delayed death inhibitors of the malarial parasite plastid, 48 hour incubation | P. falciparum luciferase growth in erythrocytes, 48 h | Potency, µM (top dose mostly 28.7 µM), without a hit: top-dose activity change, negative = inhibition, hits mostly inhibitors | 310,000 tested, 5.9% active; note: % is set by controls: 0 for no effect and ±100 for the full control effect
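Here the parasites carry a stable luciferase gene and grow inside erythrocytes in Albumax-based RPMI medium with compound for one erythrocytic cycle. Activity is scored as loss of luminescent signal.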
Vaccinia Venus: qHTS for Stage-Specific Inhibitors of Vaccinia Orthopoxvirus: Venus Reporter Primary qHTS. Vaccinia virus Venus reporter expression, fluorescence. Potency, µM (series often up to 36.5 µM), for inactives: at the highest dose activity change, negative = inhibition, most hits filed as inhibitors. 330,000 tested, 0.46% active. AID 720580, 2013; calls by dose curve; tested in A549 cells; note: % is set by controls: 0 for no effect and ±100 for the full control effect; nearly all actives have a fitted effect of over 30% in size
Starred values were filed as active, the others as inactive; i = inactive; ? = inconclusive; / = no result shown; ! = a repeat was not active; [ ] = dose if it differs, or a comment. Unless noted, calls come from the whole dose curve; as a rule, active = well fitted inhibition curve with a large enough effect; inconclusive = small, poorly fitted or top-dose-only effect, or another doubt; inactive = no such curve, though single readings can be large or run the other way. Potency is the fitted concentration of half-maximal effect.

SMILES | Pf growth 96h | HCV inh | NS1 function inh | Vaccinia mCherry | Pf growth 48h | Vaccinia Venus
COc1ccc(CN2CCN(CCCc3ccccc3)C(CCO)C2)c(O)c1 (stereo not given) | 2.9µM* | ? | -15% | ? | ? | -6%
CCOc1ccc(S(=O)(=O)N2c3ccccc3CC2C)cc1 (stereo not given) | / | 8.9µM* | -52% | / | ? | /
CC1CCc2c(sc3nc(CN4CCOCC4)nc(NS(=O)(=O)c4cccc([N+](=O)[O-])c4)c23)C1 (stereo not given) | 13µM* | -13% | 17% | -5% | / | -18%
C=CCn1c(SCC(=O)N2CCOCC2)nc2ccccc2c1=O | ? | 7% | -1% | -13% | -20% | -5%
CCCCC(CC)C(=O)Nc1cc(C(=O)NCCC)ccc1N1CCC2(CC1)CC(c1cccc(Br)c1)=NO2 (stereo not given) | 2.6µM* | 9% | / | 7% | 3.7µM* | -15%
CCc1nc2ccc(C(=O)Nc3cccc(OCC(=O)N(C)C)c3)cn2c1N(CC)CCN(C)C | / | / | / | 24% | / | 6%
CC(C)(C)C1CCC(=O)N(CCSc2ccccc2)CC1 (stereo not given) | 8% | 3.5µM* | -17% | -19% | 260% | -15%
OCCN1CCN(CC/C=C2/c3ccccc3Sc3ccc(C(F)(F)F)cc32)CC1 | 8.3µM*! | 0.89µM* | -35% | -16% | 6.6µM* | -29%
Cc1cc(C)cc(OCCn2ccnc2)c1 | 0% | 6.3µM* | -2% | / | -11% | /
COc1ccc(OC)c(CN2CCCC(C(=O)c3ccccc3SC)C2)c1 (stereo not given) | 0% | 10µM* | -3% | -21% | ? | 9%
c1ccc2c(c1)C(=Nc1ccc(N=C3c4ccccc4-c4ccccc43)cc1)c1ccccc1-2 | / | / | 5% | / | / | /
N#Cc1c(NC(=O)CSc2ncn[nH]2)sc2c1CCCC2 | / | ? | -4% | ? | / | ?
N/C(=N/OC(=O)c1ccccc1Cl)c1ncc([N+](=O)[O-])s1 | ? | 11µM* | -89% | -27%[7.34 µM] | ? | -5%[7.34 µM]
c1cncc(-c2nc(NCc3ccc4c(c3)OCO4)c3ccccc3n2)c1 | 10µM* | 11µM* | -6% | / | 13µM* | /
O=C(CN1CCC(n2nnc3cc(F)ccc32)CC1)N1CCc2ccccc2C1 | 5% | ? | -10% | -2% | 8.3µM* | -15%
CC1CC(=O)C2=C(C1)Nc1ccccc1SC2c1ccc(F)cc1 (stereo not given) | 4.1µM* | 3% | -1% | / | 12µM* | /
Cn1cnc([N+](=O)[O-])c1Oc1ccccc1 | ? | ? | 0% | 28µM* | -28% | ?
Cc1cc(C(F)(F)F)nc(CCNC(=O)C2CCC(=O)N(Cc3cccc(F)c3)C2)n1 (stereo not given) | 25% | / | -15% | 0% | -15% | -20%
Oc1c(Cl)cc(Cl)cc1/C=N/Nc1ncc(Br)cn1 | 15µM* | 2.2µM* | / | 1.6µM* | 0.093µM* | ?
Cc1ccc([C@@H]2CC=C(C(=O)O)[C@H](c3ccccc3F)N2S(=O)(=O)c2ccc(C)cc2)cc1 | ? | 15% | / | -7% | 31% | -3%
COC(=O)c1c(NC(=O)c2ccccc2)sc(C(N)=O)c1C | -9% | ? | 0% | 2% | 14% | 4%
CC(C)c1ccc(NNC(=O)C2CCC2)cc1 | 10% | -4% | -32% | -15% | 9% | -4%
O=C(c1cccc([N+](=O)[O-])c1)N1CCN(C/C=C/c2ccccc2)CC1 | ? | -7% | 2% | -13% | ? | -9%
CN(C)c1cc[n+](CC(=O)c2ccc(Br)cc2)cc1 | ? | -10% | / | i | ? | -7%
CCOc1ccc(S(=O)(=O)N(CC(=O)NCCSc2ccc(C)cc2)c2ccccc2)cc1 | / | / | / | -9% | / | -5%
SMILES | Pf growth 96h | HCV inh | NS1 function inh | Vaccinia mCherry | Pf growth 48h | Vaccinia Venus
Cc1cc(C)c2nc(N(CCCN(C)C)C(=O)c3ccc4c(c3)CCCC4)sc2c1 | ? | 7.1µM* | / | -10% | 7.4µM* | -19%
C[C@@H]1CN([C@@H](C)CO)C(=O)c2cc(NC(=O)Nc3ccc(F)cc3)ccc2O[C@@H]1CN(C)Cc1ccc(Oc2ccccc2)cc1 | / | ? | / | ? | / | 10µM*
CCOc1ccc2nc(N3CCC(C(=O)N4CCN(C(=O)c5ccco5)CC4)CC3)sc2c1 | ? | ? | -11% | -19% | 13µM* | -14%
NC(=O)Cn1cnc(-c2ccccc2)c1 | ? | 1% | -6% | -12% | 7% | -3%
C#CC(c1ccccc1)(c1ccccc1)n1ccnc1 | / | / | / | -7% | / | -20%
CN(Cc1ccc(F)cc1)C(=O)c1cccc(S(=O)(=O)N2CCN(Cc3ccccc3)CC2)c1 | ? | ? | / | -23% | -5% | -20%
Cc1ccc(C(=O)Nc2ccccc2[N+](=O)[O-])cc1S(=O)(=O)N1CCOCC1 | -7% | -24% | -18% | i | -29% | -3%
Cc1ccc(CN2C(=O)C(Cc3ccccc3)Nc3ncnc(N4CCN(c5ccccc5)CC4)c32)cc1 (stereo not given) | 4.7µM* | ? | / | i | 1.9µM* | ?
COC1C(OC(=O)c2ccc(C)[nH]2)C(O)C(Oc2ccc3c(O)c(NC(=O)c4ccc(O)c(CC=C(C)C)c4)c(=O)oc3c2Cl)OC1(C)C (stereo not given) | ? | 1.6µM* | ? | -3% | 5.9µM* | -19%
O=S(=O)(Cc1ccccc1)Nn1cnnc1 | 20% | ? | 3% | / | 15% | /
Cc1cc(C)nc(N2CCC(C(=O)O)CC2)n1 | 35% | 18% | 4% | -14% | 2% | -7%
COc1ccc(NC(=O)CNC(=O)c2nn(-c3ccc(OC)cc3OC)c(=O)c3ccccc23)c(OC)c1 | 3.3µM* | -3% | 1% | -16% | ? | -3%

Compound activity: PubChem BioAssay, National Center for Advancing Translational Sciences (NCATS)
